Activation data for 98 compounds are collected here from PubChem BioAssay AID2796 (The Scripps Research Institute Molecular Screening Center, 2010).

Each structure is given as a SMILES string. About 8,000 (2.5%) of roughly 320,000 compounds were called active. No stated cut-off is given here; in the data, active means activation above about 47%; inactive means the rest. Only a selection was taken, and actives are over-represented in it overall.

The target of this assay is Aryl hydrocarbon receptor (Homo sapiens) (UniProt P35869). The assay is described as follows: AHR activators, primary screen, cell-based, luminescence, luciferase reporter, human (AID 2796).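 Further: 0% = vehicle wells and 100% = reference agonist.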 As to conditions: AHR-responsive luciferase reporter cells, at 5 µM, stronger effect = higher value. (A reporter such as luciferase makes a cellular process visible.)
Sequence of Aryl hydrocarbon receptor (Homo sapiens) (P35869 whole entry, looked up): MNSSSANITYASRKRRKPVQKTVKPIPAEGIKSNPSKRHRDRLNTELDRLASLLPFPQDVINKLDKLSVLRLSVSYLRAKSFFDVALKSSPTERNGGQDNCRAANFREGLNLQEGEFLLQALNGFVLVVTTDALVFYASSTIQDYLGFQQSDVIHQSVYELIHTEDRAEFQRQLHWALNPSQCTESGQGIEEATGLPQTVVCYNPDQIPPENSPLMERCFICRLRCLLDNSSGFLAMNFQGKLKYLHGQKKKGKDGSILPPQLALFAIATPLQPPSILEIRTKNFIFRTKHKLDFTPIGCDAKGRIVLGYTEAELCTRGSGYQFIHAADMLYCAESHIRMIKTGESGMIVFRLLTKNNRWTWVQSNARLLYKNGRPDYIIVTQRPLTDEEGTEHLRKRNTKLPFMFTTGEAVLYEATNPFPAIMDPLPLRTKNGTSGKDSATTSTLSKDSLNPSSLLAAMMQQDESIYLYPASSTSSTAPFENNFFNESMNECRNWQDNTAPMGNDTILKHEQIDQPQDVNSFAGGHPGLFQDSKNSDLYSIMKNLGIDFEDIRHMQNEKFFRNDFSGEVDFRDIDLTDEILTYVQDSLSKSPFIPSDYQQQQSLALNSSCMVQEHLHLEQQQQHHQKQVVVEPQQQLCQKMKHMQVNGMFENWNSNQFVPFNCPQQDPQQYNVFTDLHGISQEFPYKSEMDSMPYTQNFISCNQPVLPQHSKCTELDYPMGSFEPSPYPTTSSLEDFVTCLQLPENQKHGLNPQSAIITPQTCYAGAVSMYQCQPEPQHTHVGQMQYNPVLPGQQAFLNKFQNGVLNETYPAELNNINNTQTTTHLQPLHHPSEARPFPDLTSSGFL
Regarding `Cc1sc(NC(=O)c2ccc3ncsc3c2)c(C(N)=O)c1C`, the activation was 5.88% (inactive).

Regarding `CN(C(=O)CSc1nncc2ccccc12)C1CCCCC1`, the activation was 8.04% (inactive).

In the case of `CC1(C)CC(CCC(=O)Nc2ccccc2Cl)C(=O)O1` (stereo not drawn), the activation was -0.84% (inactive).

Regarding `C[N+](C)(CCCCCC[N+](C)(C)CCCN1C(=O)c2cccc3cccc(c23)C1=O)CCCN1C(=O)c2cccc3cccc(c23)C1=O`, the activation was 4.39% (inactive).

Consider `Cn1c(=O)c2cn(-c3cccc4ccccc34)cc2n(C)c1=O`, for which the activation is 18.1% (inactive).

As for `COc1cccc(NC(=S)N(CCc2c(C)[nH]c3ccccc23)Cc2ccco2)c1`, the activation was 12% (inactive).

For `Cn1c(N)c(C(=O)COC(=O)c2ccc3ccccc3c2)c(=O)n(C)c1=O`, the activation is -1.74% (inactive).

In the case of `Cc1ccnc(NC(=O)c2ccc(Cl)c([N+](=O)[O-])c2)c1`, the activation was 104% (active).

On to `CCCCCCC(=O)Nc1nc(C)c(-c2csc(Nc3cc(Cl)ccc3OC)n2)s1`, for which the activation was 40.2% (inactive).

For `COc1ccc(S(=O)(=O)NC(C)C(=O)NCc2ccncc2)cc1Cl` (stereo not drawn), the activation was -0.4% (inactive).

On to `CN(C)c1ccnc(Nc2ccc(F)cc2)c1C#N`, for which the activation is 10.8% (inactive).

As to `COc1ccc(-c2cc(C(=O)NCCCn3ccnc3)no2)cc1`, the activation was 15.1% (inactive).

Turning to `Cc1ccc(-c2nnc(-n3nnc4ccccc43)c3ccccc23)cc1`, the activation is 1.43% (inactive).

Turning to `COc1ccc(S(=O)(=O)N2CCC(C(=O)NCc3ccco3)CC2)cc1C`, the activation is 0.76% (inactive).

For the compound `Cc1nc(NC(=O)c2cccc(Cl)c2)sc1-c1csc(Nc2cccc(Cl)c2)n1`, the activation is 85.8% (active).

In the case of `O=C(Nn1c(-c2ccc(Cl)cc2)nc2ccccc2c1=O)c1cccnc1Cl`, the activation was 104% (active).

Consider `Cc1ccc(S(=O)(=O)N(C)c2ccc(OCC(=O)OCC(=O)N(CC#N)c3ccccc3)cc2)cc1`, for which the activation is -1.55% (inactive).

Turning to `CCCc1c(C(=O)Nc2ccc(F)cc2)cnn1-c1ccccc1`, the activation is 69.9% (active).

For `Clc1ccccc1SCc1nc2ccccc2[nH]1`, the activation was -2.01% (inactive).

On to `COc1ccc2nc(Nc3nc(-c4cc5ccccc5oc4=O)cs3)sc2c1`, for which the activation was 56.3% (active).

As to `CCN(C(=O)COC(=O)c1ccc(COc2ccc3c(C)cc(=O)oc3c2)cc1)C1CCS(=O)(=O)C1` (stereo not drawn), the activation was 1.82% (inactive).

`CCCC(=O)Nc1nnc(CC(=O)OCC)s1`: the activation is 3.91% (inactive).

In the case of `CSc1nc(C)nc2c1c(=O)n(C)c(=O)n2C`, the activation was 7.77% (inactive).

Consider `Cc1ccc(NC(=O)c2cc([N+](=O)[O-])ccc2Cl)c(O)c1`, for which the activation is 49% (active).

Consider `CS(=O)(=O)c1ccc2nnn(OCC(=O)Nc3cccc(C#N)c3)c2c1`, for which the activation is 5.17% (inactive).

As to `COc1ccccc1NC(=O)CCCc1c[nH]c2ccccc12`, the activation is 6.67% (inactive).

With `CN(C)c1ccc(CNC2C3CC4CC(C3)CC2C4)cc1` (stereo not drawn), the activation was 1.86% (inactive).

With `Cn1c2ccccc2c2c(C(=O)N3CCN(c4ccc(F)cc4)CC3)cn(C3CCCC3)c(=O)c21`, the activation was 12.2% (inactive).

For `O=C(OCC(=O)N1CCN(C(=O)c2ccco2)CC1)c1cccc(O)c1`, the activation was 4.27% (inactive).

In the case of `CCC1=C/C(=C\c2ccc3c(c2)OCO3)C(=O)S1`, the activation is 1.47% (inactive).

Take `O=C1Nc2ccc(Br)cc2/C1=N/N=C/C1=C(N2CCOCC2)C(=C\c2ccccc2)/CC1`: the activation is 22.3% (inactive).

Take `Cc1ccc(Sc2cc(N3CCOCC3)nc(-c3ccccc3)n2)cc1`: the activation is 3.2% (inactive).

With `C/C(=N/NC(=S)Nc1ccccc1)c1ccc2c(c1)OCO2`, the activation was 111% (active).

As for `Cc1cc(S(=O)(=O)Nc2ccc(C(=O)NCC(c3ccco3)N3CCCC3)cc2)ccc1F` (stereo not drawn), the activation was 2.37% (inactive).

Consider `COc1ccc(C(=O)Nc2cccc(S(C)(=O)=O)c2)cc1`, for which the activation was 67.2% (active).

As for `O=C(CN1C(=O)NC2(CCOc3ccccc32)C1=O)NCc1ccc(F)cc1` (stereo not drawn), the activation is 0.77% (inactive).

Take `COc1ccc(Cl)cc1C(=O)NNC(=S)NC1CCCC1`: the activation is 32.1% (inactive).

Regarding `CCOc1ccc(S(=O)(=O)Nc2cccc(C(=O)NCC3(N4CCCCC4)CCCCC3)c2)cc1`, the activation was -2.77% (inactive).

Regarding `O=C(COC(=O)c1n[nH]c2ccccc12)Nc1ccccc1Br`, the activation was 53.9% (active).

Regarding `Cc1cccc(N2CCN(C(=O)/C=C/c3ccco3)CC2)c1C`, the activation is 2.32% (inactive).

`Cc1ccccc1Nc1nc(-c2cccnc2)cs1`: the activation was 2.23% (inactive).

Take `CC1CCc2c(sc3nc4n(c(=O)c23)CCS4)C1` (stereo not drawn): the activation was -1.18% (inactive).

`COCC(C)n1c(C)cc(C(=O)CSc2cc(C)c3ccccc3n2)c1C` (stereo not drawn): the activation is 43.7% (inactive).

On to `O=C(/C=C(O)/C=C/c1ccc(O)cc1)/C=C/c1ccc(O)cc1`, for which the activation was -0.31% (inactive).

As for `c1ccc(Nc2nc(-c3ccncc3)cs2)nc1`, the activation is 79% (active).

With `COc1ccc(CCNC(=O)COC(=O)c2ncc(Cl)c(Cl)c2Cl)cc1OC`, the activation is -0.83% (inactive).

Take `O=C(Nc1cccnc1Cl)c1cc(-c2ccccc2O)on1`: the activation was 5.22% (inactive).

On to `Cc1cc2ncn(CCCCOc3ccccc3)c2cc1C`, for which the activation is -0.22% (inactive).

Consider `CN(CC(=O)NCc1ccncc1)S(=O)(=O)c1ccc(Br)cc1`, for which the activation was 5.25% (inactive).

With `O=C(NCc1ccc2c(c1)OCO2)c1cc([N+](=O)[O-])ccc1N1CCOCC1`, the activation was -0.76% (inactive).

Consider `S=C(NCCc1ccccc1)Nc1ccccc1`, for which the activation was 1.89% (inactive).

Regarding `O=c1[nH]c(-c2cccs2)nc2ccccc12`, the activation is 71.2% (active).

`Cc1ccc(C(=O)NC(=S)NCc2cccnc2)cc1`: the activation is 70.4% (active).

On to `CCn1c(=O)c([N+](=O)[O-])c(NCc2ccc3c(c2)OCO3)c2ccccc21`, for which the activation was 47.1% (active).

In the case of `O=C(NCCCn1ccnc1)c1cc(-c2ccccc2)on1`, the activation is 168% (active).

For `Nc1ccn(C2CC(O)C(CO)O2)c(=O)n1` (stereo not drawn), the activation is -4.38% (inactive).

In the case of `CCn1c2ccccc2c2cc(NC(=O)COC(=O)c3ccccc3Br)ccc21`, the activation is 62.5% (active).

With `N#CC1=C(N)Oc2c(ccc3cccnc23)C1c1ccncc1` (stereo not drawn), the activation is -0.63% (inactive).

With `CC(Oc1ccc(-c2ccccc2)c(F)c1)c1ccn(S(=O)(=O)c2cccc3ccccc23)n1` (stereo not drawn), the activation was 0.53% (inactive).

Turning to `COc1ccccc1C(=O)NC(=S)Nc1ccccc1N1CCCCC1`, the activation is 76.4% (active).

Take `c1ccc2c(C[n+]3csc4ccccc43)cccc2c1`: the activation was 12.7% (inactive).

For `CC(=O)NCCC(=O)Nc1nc(-c2ccc3c(c2)OCCO3)cs1`, the activation is 40.4% (inactive).

Take `O=C(CN1C(=O)NC2(CCCCCC2)C1=O)Nc1ccc([N+](=O)[O-])cc1`: the activation was -2.64% (inactive).

On to `COc1cc(/C=N/NC(=O)c2cccnc2)ccc1OC(=O)c1cccc(Br)c1`, for which the activation is 18.7% (inactive).

Regarding `Cc1cccc(-c2oc3ccc(-c4ccc5c(c4)OCO5)cc3c2C#Cc2cncn2C)c1`, the activation was 26.5% (inactive).

`O=C(Nc1nnc(-c2ccccc2)o1)c1cccc(S(=O)(=O)N2CCOCC2)c1`: the activation was 2.09% (inactive).

In the case of `NC(=O)c1c(NC(=O)CSc2nnc(-c3ccco3)n2N)sc2c1CCCC2`, the activation is 19.8% (inactive).

With `C/C(=N\Nc1nc2ccccc2[nH]1)c1cccs1`, the activation was 43.1% (inactive).

Regarding `O=c1c(/C=N/O)coc2ccc(Cl)cc12`, the activation is -0.55% (inactive).

As for `CCNC(=S)N1CCC(c2nc3cc(C)c(C)cc3[nH]2)CC1`, the activation is 84.9% (active).

Take `CC(=O)c1ccc(NC(=O)CCNS(=O)(=O)c2cc(Br)cnc2N)cc1`: the activation was 2.25% (inactive).

Take `CC(=O)O[C@H]1CC[C@@]2(C)[C@@H](CC[C@@H]3[C@@H]2CC[C@]2(C)[C@@H](C(C)(C)O)C[C@@H]32)C1`: the activation was 1.86% (inactive).

For `CCC(=O)Nc1nc2ccccc2n1Cc1ccccc1C`, the activation was 2.17% (inactive).

As for `CCOC(=O)c1cc(NC(=O)c2cccnc2)ccn1`, the activation is 4.05% (inactive).

For the compound `CCn1c2ccccc2c2cc(NC(=O)CNC)ccc21`, the activation is 44.7% (inactive).

Take `COc1ccc(N(CC(=O)NCc2ccc(F)cc2)C(=O)CCC(=O)Nc2nccs2)cc1`: the activation is 0.66% (inactive).

As for `O=C(O)CCCCCNc1ncnc2ccc(Br)cc12`, the activation is 4.84% (inactive).

For the compound `COc1ccccc1-c1nnc(NC(=O)c2cccc(N3C(=O)CCC3=O)c2)o1`, the activation was 33.9% (inactive).

As to `CN(CC(=O)Nc1ccc(OC(F)F)cc1)S(=O)(=O)/C=C/c1ccccc1`, the activation was 3.23% (inactive).

For the compound `Cc1nc(NC(=O)CN(C)S(=O)(=O)c2ccc(Cl)cc2)sc1C`, the activation is 5.19% (inactive).

For `N#C/C(=C(/O)COC(=O)COc1ccc(Cl)cc1)c1nc2ccccc2[nH]1`, the activation is 24.9% (inactive).

Turning to `Cc1ccc(N(C(=O)c2sc(C)nc2C)C(C(=O)NC(C)(C)C)c2ccncc2)cc1` (stereo not drawn), the activation was -0.51% (inactive).

For the compound `O=C(COC(=O)c1ccc(O)cc1O)NNC(=O)c1cccs1`, the activation was 0.36% (inactive).

In the case of `Fc1ccc2cnc(-c3ccccc3)cc2c1`, the activation is 31.9% (inactive).

`CSc1ncccc1C(=O)Nc1cccc(S(=O)(=O)N2CCOCC2)c1`: the activation is -0.18% (inactive).

For the compound `COC(C[C@@H]1O[C@@H]1C(=O)[C@H](C)OCc1ccccc1)OC`, the activation was -0.2% (inactive).

`CCOc1cc(-c2cc(-c3ccc(NC(C)=O)cc3)nc(N)c2C#N)ccc1O`: the activation is 8.37% (inactive).

Regarding `COc1cc2[nH]c(=S)n(Cc3ccc(C)o3)c(=O)c2cc1OC`, the activation was 73.8% (active).

Regarding `C/C(=N\NC(=O)c1cccnc1)c1ccc(-n2ccnc2)cc1`, the activation is 94.3% (active).

Regarding `CCS(=O)(=O)c1ccc(O)c(NC(=O)COc2ccc(Cl)cc2)c1`, the activation is -3.28% (inactive).

As to `Cc1ccc(-n2nc3c(c2NC(=O)CCC2CCCCC2)CS(=O)C3)cc1` (stereo not drawn), the activation is 18.5% (inactive).

Consider `CC(=O)NC(CC(=O)Nc1ccc(S(=O)(=O)N2CCOCC2)cc1)c1ccccc1` (stereo not drawn), for which the activation is 0.88% (inactive).

For `O=C(COc1ccccc1)Nc1ccc(C(=O)N2CCCC2)cc1`, the activation was -2.51% (inactive).

Consider `C=CC[C@@H](Cc1ccc(F)cc1)C(=O)OC[C@H]1CCCN1C(=O)[C@H](CC=C)CC(=O)N(CCO)Cc1ccccc1`, for which the activation was -1.59% (inactive).

Turning to `COc1cccc(CNc2ncc(-c3ccccc3)n2C)c1`, the activation is 8.66% (inactive).

Regarding `Fc1ccc(/C=N/Nc2nc(-c3cccnc3)nc3ccccc23)cc1`, the activation is 69.7% (active).

As to `O=C(O)c1cc(S(=O)(=O)NC2CCCc3ccccc32)ccc1O` (stereo not drawn), the activation was -0.8% (inactive).

`CC(=O)c1cc(NC(=O)c2ccccc2)c(=O)oc1/C=C/N(C)C`: the activation was 60.3% (active).
